From PubChem BioAssay (Tox21)
Records with an inconclusive call do not appear. Entries that show only a call come without a potency. Active and inactive are the calls of the source. Unless noted, calls come from the whole dose curve; as a rule, active = well fitted curve in the direction sought with a large enough effect in the repeat runs; inconclusive = weak or mixed curves; inactive = no such curve, though single readings can be large; an effect the other way counts as inactive or inconclusive.

Tests used:
[1] = molecular target: Retinoic acid receptor RXR-alpha (Homo sapiens) (UniProt P19793); test: qHTS assay to identify small molecule agonists of the RXR signaling pathway (AID 1159527; calls by dose curve; note: nearly all actives have a fitted effect of over 35% in size; note: potency is the fitted concentration of half-maximal effect)
Outline: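 Read-out: beta-lactamase FRET ratio (405 nm excitation, 460 and 530 nm emission) after 2 hr substrate loading at room temperature. Cells were RXR-alpha-UAS-bla HEK 293T treated with compounds for 16 hr in 2% charcoal-stripped FBS medium.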

[2] = qHTS assay to identify small molecule agonists of the RXR signaling pathway - cell viability counter screen (AID 1159529); note: nearly all actives have a fitted effect of over 50% in size; note: potency is the fitted concentration of half-maximal effect
Outline: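 HEK 293T RXRa-bla cells, 2% CS-FBS; 5 h settle; cpd 16 h 37 C, 5% CO2; CellTiter-Glo 30 min RT, luminescence. Tetraoctyl ammonium bromide as positive control.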

[3] = qHTS assay to identify small molecule antagonists of the retinoid acid receptor (RAR) signaling pathway - cell viability counter screen (AID 1159551); note: nearly all actives have a fitted effect of over 35% in size; note: potency is the fitted concentration of half-maximal effect
Outline: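 Cytotoxicity counter screen in C3RL4 cells: 6 h compound exposure with 1 uM retinol (final), viability from cellular ATP by luminescence.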

[4] = qHTS assay to identify small molecule antagonists of the retinoic acid receptor (RAR) signaling pathway (AID 1159552; note: nearly all actives have a fitted effect of over 50% in size)
Outline: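 Cells of the C3RL4 line were seeded, incubated overnight, then dosed with compounds in DMSO followed immediately by retinol (1 uM final). Six hours later luciferase detection reagent went in; signal was measured after 30 min at RT.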

[5] = qHTS assay to identify small molecule agonists of the retinoic acid receptor (RAR) signaling pathway (AID 1159553); settings: C3RL4 RARE luciferase reporter, agonist, 6 h; activation: at 73.3 µM (top of the series); note: potency is the fitted concentration of half-maximal effect
Outline: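 Agonist activity was scored in C3RL4 cells bearing a retinoic acid response element luciferase construct. Cells were treated with compounds for 6 hr at 37 C, and luciferase signal was measured as luminescence.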

Retinoic acid receptor RXR-alpha (Homo sapiens), sequence (P19793 whole entry, looked up): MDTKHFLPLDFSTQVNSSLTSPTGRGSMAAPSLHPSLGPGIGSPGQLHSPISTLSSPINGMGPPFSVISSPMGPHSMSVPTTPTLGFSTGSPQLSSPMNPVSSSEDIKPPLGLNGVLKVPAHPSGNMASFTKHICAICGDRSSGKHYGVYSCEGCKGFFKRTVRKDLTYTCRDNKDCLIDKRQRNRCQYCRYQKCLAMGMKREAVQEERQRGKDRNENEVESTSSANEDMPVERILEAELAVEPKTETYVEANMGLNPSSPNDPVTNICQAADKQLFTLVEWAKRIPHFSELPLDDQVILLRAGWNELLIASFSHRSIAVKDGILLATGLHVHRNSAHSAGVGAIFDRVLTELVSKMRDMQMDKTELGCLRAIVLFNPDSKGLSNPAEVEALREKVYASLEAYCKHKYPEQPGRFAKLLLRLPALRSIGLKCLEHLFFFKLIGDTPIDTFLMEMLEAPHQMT

Row | SMILES | Potency [1] | Potency [2] | Potency [3] | Potency [4] | Potency [5]
1 | CCCCN(CCCC)C(C(N)=O)c1ccc(OC)cc1 (stereo not given) | inactive | inactive | inactive | – | –
2 | O=c1cc(-c2ccccc2)oc2ccc3ccccc3c12 | inactive | 19.5 µM (active) | 24.3 µM (active) | – | –
3 | CC(C)C(O)(c1ccc(OC(F)(F)F)cc1)c1cncnc1 (stereo not given) | inactive | inactive | inactive | inactive | inactive
4 | Cc1cc(O)c(C)c(C)c1O | inactive | inactive | inactive | – | –
5 | O=C(OC(=O)c1ccccc1)c1ccccc1 | inactive | inactive | inactive | – | –
6 | Cc1ccc(C(C)(C)O)cc1 | inactive | inactive | inactive | – | –
7 | FC(F)(F)c1ccccc1Cl | inactive | inactive | inactive | inactive | inactive
8 | CC(=O)c1cc2ccccc2s1 | inactive | inactive | inactive | inactive | inactive
9 | Cc1cc(C)cc(N)c1 | inactive | inactive | inactive | – | –
10 | Oc1cccc(Nc2ccccc2)c1 | inactive | inactive | inactive | inactive | –
11 | CC1=C(CC=O)C(C)(C)CCC1 | inactive | inactive | inactive | – | –
12 | Cc1[nH]cnc1CN1CCc2c(c3ccccc3n2C)C1=O | inactive | inactive | inactive | inactive | inactive
13 | Cc1cc(O)ccc1O | inactive | 22.1 µM (active) | – | – | –
14 | CC(=O)[C@H]1[C@H](C#N)C[C@H]2[C@@H]3CC=C4C[C@@H](O)CC[C@]4(C)[C@H]3CC[C@@]21C | inactive | inactive | inactive | inactive | –
15 | CC(=O)OCC(=O)NCCCOc1cccc(CN2CCCCC2)c1 | inactive | inactive | inactive | – | –
16 | CC1(C)O[C@@H]2C[C@H]3[C@@H]4C[C@H](F)C5=CC(=O)C=C[C@]5(C)[C@H]4[C@@H](O)C[C@]3(C)[C@]2(C(=O)CO)O1 | inactive | inactive | inactive | – | –
17 | CCOc1ccccc1O[C@H](c1ccccc1)[C@H]1CNCCO1 | inactive | inactive | inactive | – | –
18 | O=[N+]([O-])c1ccc(Nc2ccc(Nc3ccccc3)c(S(=O)(=O)O)c2)c([N+](=O)[O-])c1 | inactive | inactive | inactive | – | –
19 | CCCCCCCCOc1ccc(C(=O)O)cc1 | 19.3 µM (active) | inactive | inactive | – | –
20 | O=C(/C=C/c1ccc(O)c(O)c1)O[C@@H]1C[C@@](OC(=O)/C=C/c2ccc(O)c(O)c2)(C(=O)O)C[C@@H](O)[C@@H]1O | inactive | inactive | inactive | inactive | inactive
21 | OCCOCC#CCOCCO | inactive | inactive | inactive | – | –
22 | CCC(=O)C1CC(C(C)C)CC=C1C (stereo not given) | inactive | inactive | inactive | inactive | inactive
23 | CCCCCC[C@@H](O)C/C=C\CCCCCCCC(=O)O | 49 µM (active) | 38.9 µM (active) | inactive | – | –
24 | CCC=CC#N | inactive | inactive | inactive | – | –
25 | O=C1c2ccccc2C(=O)C1c1nc2ccccc2c(Br)c1O | inactive | inactive | inactive | inactive | 24.3 µM (active)
26 | CCC1CO1 (stereo not given) | inactive | inactive | inactive | inactive | inactive
27 | C1COC1 | inactive | inactive | inactive | inactive | –

Row | SMILES | Potency [1] | Potency [2] | Potency [3] | Potency [4] | Potency [5]
28 | CCC1NC(=O)c2cc(S(N)(=O)=O)c(Cl)cc2N1 (stereo not given) | inactive | inactive | inactive | – | –
29 | CCCCN(CCN(CCCC)C(=O)N1CCOCC1)C(=O)N1CCOCC1 | inactive | inactive | inactive | – | –
30 | C=CC(C)(CCC=C(C)C)OC(=O)CC(C)C (stereo not given) | inactive | inactive | inactive | inactive | inactive
31 | C/C=C/C=C/C=O | inactive | inactive | inactive | – | –
32 | COc1ncnc(NS(=O)(=O)c2ccc(N)cc2)c1OC | inactive | inactive | inactive | inactive | inactive
33 | CCOC(=O)c1ccc(OCCN2C[C@H](O)[C@@H](O)[C@H](O)[C@H]2CO)cc1 | inactive | inactive | inactive | – | –
34 | CN1CC(=O)N2[C@H](c3ccc4c(c3)OCO4)c3[nH]c4ccccc4c3C[C@@H]2C1=O | inactive | inactive | inactive | inactive | inactive
35 | COC(=O)CCS | inactive | inactive | inactive | – | –
36 | CC(=O)Nc1ccc(C)cc1C | inactive | inactive | inactive | – | –
37 | OC1(c2ccccc2)CCNCC1 | inactive | inactive | inactive | inactive | inactive
38 | O=C(O)c1ccc(OCCCOc2ccc(C(=O)O)cc2)cc1 | inactive | inactive | inactive | – | –
39 | C=C1c2cccc(O)c2C(O)=C2C(=O)[C@]3(O)C(O)=C(C(N)=O)C(=O)[C@@H](N(C)C)[C@@H]3[C@@H](O)[C@H]12 | inactive | inactive | inactive | inactive | inactive
40 | O=c1[nH]c2ccc(Cl)cc2o1 | inactive | inactive | inactive | inactive | inactive
41 | CC(C)=CC(=O)C=C(C)C | inactive | inactive | inactive | inactive | inactive
42 | CN1C(=O)OC(C)(C)C1=O | inactive | inactive | inactive | inactive | inactive
43 | CCOC(=O)c1ccc(I)cc1 | inactive | inactive | inactive | inactive | inactive
44 | CCC(=O)OC | inactive | inactive | inactive | inactive | inactive
45 | CC[N+](CC)(CCNC(=O)C(=O)NCC[N+](CC)(CC)Cc1ccccc1Cl)Cc1ccccc1Cl | inactive | inactive | inactive | inactive | inactive
46 | CCn1cc(C(=O)O)c(=O)c2cc(F)c(N3CCNCC3)cc21 | inactive | inactive | inactive | inactive | inactive
47 | C=C1C[C@@]23CC[C@H]4[C@@](C)(CCC[C@@]4(C)C(=O)O[C@@H]4O[C@H](CO)[C@@H](O)[C@H](O)[C@H]4O)[C@@H]2CC[C@]1(O[C@@H]1O[C@H](CO)[C@@H](O)[C@H](O[C@@H]2O[C@H](CO)[C@@H](O)[C@H](O)[C@H]2O)[C@H]1O[C@@H]1O[C@H](CO)[C@@H](O)[C@H](O)[C@H]1O)C3 | inactive | inactive | inactive | inactive | inactive
48 | CCN(CC)CCNC(=O)COc1ccc(OC)cc1 | inactive | inactive | inactive | inactive | inactive
49 | CC(CO)CO | inactive | inactive | inactive | inactive | inactive
50 | Nc1cccc2c1CN(C1CCC(=O)NC1=O)C2=O (stereo not given) | inactive | inactive | inactive | inactive | inactive
51 | CCCC(=O)C(=O)O | inactive | inactive | inactive | inactive | inactive
52 | CO[C@]1(NC(=O)CSC(F)F)C(=O)N2C(C(=O)O)=C(CSc3nnnn3CCO)CO[C@H]21 | inactive | inactive | inactive | inactive | inactive
53 | C(=C\c1ccccc1)/c1ccccc1 | inactive | inactive | inactive | inactive | 8.56 µM (active)
54 | O=C1NCCN1CCO | inactive | inactive | inactive | inactive | inactive

Row | SMILES | Potency [1] | Potency [2] | Potency [3] | Potency [4] | Potency [5]
55 | C[C@@H](O)[C@H]1C(=O)N2C(C(=O)O)=C([C@H]3CCCO3)S[C@H]12 | inactive | inactive | inactive | inactive | inactive
56 | O=C(Nc1cccc2c(=O)cc(-c3nn[nH]n3)oc12)c1ccc(OCCCCc2ccccc2)cc1 | inactive | inactive | inactive | inactive | inactive
57 | CCC(OCCCOC)OC(C)=O (stereo not given) | inactive | inactive | inactive | inactive | inactive
58 | O=C(Cn1ccnc1[N+](=O)[O-])NCCO | inactive | inactive | inactive | inactive | inactive
59 | CC(CN(C)C)C(C)(O)Cc1ccc(Cl)cc1 (stereo not given) | inactive | inactive | inactive | inactive | inactive
60 | N#[N+]c1ccc2c(S(=O)(=O)[O-])cccc2c1O | inactive | inactive | inactive | inactive | inactive
61 | CN(C)CCN1C(=O)c2ccccc2N(C)c2ccccc21 | inactive | inactive | inactive | inactive | inactive
62 | CC=C(Cl)Cl | inactive | inactive | inactive | inactive | inactive
63 | C=C(C)C(=O)OCCCCCCCCCCCCC | inactive | inactive | inactive | inactive | inactive
64 | CC1(C)S[C@@H]2[C@H](NC(=O)C(c3ccccc3)S(=O)(=O)O)C(=O)N2[C@H]1C(=O)O (stereo not given in full) | inactive | inactive | inactive | inactive | inactive
65 | Nc1ncnc2c1ncn2[C@H]1CC[C@@H](CO)O1 | inactive | inactive | inactive | inactive | inactive
66 | CCC1(CO)COCOC1 | inactive | inactive | inactive | inactive | inactive
67 | N#CCc1ccc(Cl)cc1Cl | inactive | inactive | inactive | inactive | inactive
68 | C=COCC(C)C | inactive | inactive | inactive | inactive | inactive
69 | CCCCCCCC/C=C\CCCCCCCCCCCC(=O)O | inactive | inactive | inactive | inactive | inactive
70 | NCCNCCO | inactive | inactive | inactive | inactive | inactive
71 | CCCCOc1ccc(OCCCN2CCOCC2)cc1 | inactive | inactive | inactive | inactive | 21.1 µM (active)
72 | CC(C)(C)C(=O)C(=O)O | inactive | inactive | inactive | inactive | inactive
73 | CCCCCCCCN | inactive | inactive | inactive | inactive | inactive
74 | CC(C)=CCC/C(C)=C/CC/C(C)=C/CCC(=O)OC/C=C(\C)CCC=C(C)C | inactive | inactive | inactive | inactive | inactive
75 | CCCCCCCC/C=C\CCCCCCCCO | inactive | inactive | inactive | inactive | inactive
76 | CCOC(=O)/C=C/C(=O)OCC | inactive | inactive | inactive | inactive | inactive
77 | O[C@@H]1CO[C@H]2[C@@H]1OC[C@@H]2O | inactive | inactive | inactive | inactive | inactive
78 | CCOC(=O)OC(C)OC(=O)[C@@H]1N2C(=O)[C@@H](NC(=O)[C@H](N)c3ccccc3)[C@H]2SC1(C)C (stereo not given in full) | inactive | inactive | inactive | inactive | inactive
79 | Cc1cc(C)c(N)cc1C | inactive | inactive | inactive | inactive | inactive
